Reference: PubChem BioAssay (NCI)
This is part of a sample that, as a whole, favours compounds with a hit. Of some 79,000 tested, about 15% had one in any assay. A number with no mark means an inactive call. Activity calls are given as the source filed them. Rule as the data show it: active = growth inhibition above about 70%; inactive = the rest.

Experiments:
[1] = NCI Yeast Anticancer Drug Screen. Data for the rad50 strain (AID 155);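 also: 0% = growth of vehicle-only cultures of the same strain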; conditions: S. cerevisiae rad50 strain growth inhibition; at 50.0 µM; active compounds read high
In short: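 Relative growth inhibition (compound vs vehicle) was measured in yeast with a defined repair-gene alteration.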

[2] = NCI Yeast Anticancer Drug Screen. Data for the mec2-1 strain (AID 157); conditions: S. cerevisiae mec2-1 strain, at 50.0 µM, active compounds read high
In short: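 Cells of the genetically defined mec2-1 yeast strain are incubated with test compound. Inhibition of growth is calculated against vehicle-treated controls.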

[3] = NCI Yeast Anticancer Drug Screen. Data for the sgs1 mgt1 strain (AID 161);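 also: 0% = growth of cultures given vehicle only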; conditions: S. cerevisiae sgs1 mgt1 strain, at 50.0 µM, active compounds read high
In short: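 Read-out: growth inhibition vs vehicle controls. Cells: mutant yeast strain deficient in DNA damage repair.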

[4] = NCI Yeast Anticancer Drug Screen. Data for the cln2 rad14 strain (AID 165);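 also: 0% = growth equal to vehicle treated cultures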; conditions: S. cerevisiae cln2 rad14 strain, at 50.0 µM, active compounds read high
In short: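 The screen exposed genetically defined yeast (cln2 rad14) to test compounds and scored growth inhibition relative to vehicle-treated controls.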

[5] = NCI Yeast Anticancer Drug Screen. Data for the bub3 strain (AID 167); conditions: S. cerevisiae bub3 mutant strain, at 50.0 µM, active compounds read high
In short: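 Screening used yeast with an engineered genetic alteration affecting cell cycle control. Compound-exposed cultures were compared with vehicle cultures, and reduced growth was taken as inhibition.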

[6] = NCI Yeast Anticancer Drug Screen. Data for the mlh1 rad18 strain (AID 175); conditions: S. cerevisiae mlh1 rad18 strain growth inhibition; at 50.0 µM; active compounds read high
In short: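 Compound-treated yeast growth, normalised to vehicle controls. Strain bears defined DNA repair mutations.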

Row | SMILES | growth inhibition [1] | growth inhibition [2] | growth inhibition [3] | growth inhibition [4] | growth inhibition [5] | growth inhibition [6] [%]
1 | C=C(/C=C/CCCC)NC(=O)OCc1ccccc1 | 13.4% | 12.4% | 8% | -39.5% | 1.25% | 18.9
2 | CCN(CC)P1(=O)C=C(C)C2C1C1C=C(C)C2P1(=O)N(CC)CC (stereo not drawn) | 3.5% | -2.45% | -5.25% | -5.25% | -34.8% | -13.2
3 | CCCCCCC(C)Oc1ccccc1Cl (stereo not drawn) | 5.35% | -11.5% | 7.9% | -23.9% | 6.4% | -20.6
4 | O=C(/C=C/c1ccc(OCCSCCCCCCCCCCSCCOc2ccc(/C=C/C(=O)c3ccc(Cl)cc3)cc2)cc1)c1ccc(Cl)cc1 | -26.9% | -25.1% | -21.9% | 13.7% | -8.95% | -29.9
5 | NCC1OCOC2C(C(=O)O)OCOC12 (stereo not drawn) | 10.6% | 2.6% | 14.3% | -16% | 3.8% | -3.7
6 | C[N+](C)(C)CC(=O)N/N=C(/CC(=O)CC(C1=C(O)c2ccccc2OC1)c1ccccc1)C(=O)Nc1cccc(Cl)c1 (stereo not drawn) | 58% | 39.5% | 27.7% | 34.4% | 28.4% | 5.5
7 | Cc1ccc(S(=O)(=O)OCC2CC=CCC2COS(=O)(=O)c2ccc(C)cc2)cc1 (stereo not drawn) | 5.4% | -8.2% | -9.75% | -15.2% | 6% | 28.8
8 | C=CC(=O)NC(C)C(=O)O (stereo not drawn) | -4.45% | -2.5% | 0% | -7.05% | -10.9% | -4.15
9 | CCCCN=C1Nc2nc(=NCCCC)nc3c(Br)cc(Br)c(n23)N1 | 37.2% | 20.2% | 5.4% | 23.4% | -4.9% | 21.9
10 | CCCCCCCC(=O)N(CCCCC)CCCCC | 66.5% | 77.2% (active) | 77.2% (active) | 74% (active) | 66.5% | 66.5
11 | CSc1ccc([C@@H](O)[C@H](CO)NC(=O)C(Cl)Cl)cc1 | 72.9% (active) | 90.2% (active) | 88.4% (active) | 31.6% | 74.1% (active) | 47.6
12 | CN(C)c1ccc([Si](c2ccc(N(C)C)cc2)c2ccc(N(C)C)cc2)cc1 | -18.5% | 3.65% | -19.1% | -28.8% | -1.1% | 23.4
13 | Cn1c(=O)c2c(nc(NCCO)n2Cc2ccccc2)n(C)c1=O | 20.1% | 9.95% | 7.2% | 18.3% | 8.45% | 31.2
14 | CCOC(=O)Nc1nn(-c2ccc3ccccc3n2)c(=O)[nH]1 | 15.7% | 1.65% | 10.7% | 11.9% | 7.75% | 13.7
15 | COc1cc(OC)cc(C2OC(N)=C(O)C2=O)c1 (stereo not drawn) | 9.65% | 4.25% | 13% | 14.9% | 2.35% | 19.3
16 | CCOC(CN/C(=C/c1ccc2ccccc2[n+]1C)SC)OCC | -10.8% | 9.15% | -8.4% | -12.1% | -32.8% | -8.2
17 | O=C(O)CCN1CCSC1=O | 7.15% | 12.6% | -4.3% | 3.75% | 2.35% | 1.8
18 | CCOC(=O)c1c(C(=O)OCC)c(C)n(/N=N/n2c(C)c(C(=O)OCC)c(C(=O)OCC)c2C)c1C | 29.3% | 9.75% | 23.6% | 26.3% | -1.45% | 12.8
19 | O=C1C=CC(=Nc2ccc(OC(=O)c3ccccc3)cc2)C=C1 | 9.9% | -4.95% | 1.45% | -35% | -3.8% | 9.35

Row | SMILES | growth inhibition [1] | growth inhibition [2] | growth inhibition [3] | growth inhibition [4] | growth inhibition [5] | growth inhibition [6] [%]
20 | CCC(C)(S)CN (stereo not drawn) | -1.55% | -2.55% | -7.35% | -37.5% | -11.4% | -1.55
21 | COC(=O)C(/C(=N\O)C(=O)Nc1cccc(Cl)c1C)c1cnc2ccccc2n1 (stereo not drawn) | 14.5% | -11.1% | 8.75% | 23.5% | -0.2% | 12.5
22 | CC(=O)CC(=O)NCCCN1CCCCCC1 | -1.1% | -20.1% | -9.45% | -1.05% | -11.2% | -4.35
23 | COC(=O)c1c2c(cc3c1CC1(C3)Cc3cc4c(c(C(=O)OC)c3C1)CCC4)CCC2 | 3.25% | -35.6% | -3.65% | -0.8% | -7.85% | 10.3
24 | CC1=CCS(=O)(=O)C1 | 22.4% | 1.55% | 12.2% | 10.3% | -4.1% | 29
25 | CSc1ccc(NC(=O)C(Cl)Cl)cc1 | -3.35% | 5.8% | 5.1% | 13% | -15.3% | 1.9
26 | CCN(CC)c1ccc(N=Nc2ccc([N+](=O)[O-])cc2OC(=O)/C=C/c2ccccc2)c(OC(=O)/C=C/c2ccccc2)c1 | -17.6% | -47.9% | -12.9% | 5.6% | -32.5% | -22.8
27 | Cc1c(C)c(O)c2c(c1C)C(C)C(=O)OC2=O (stereo not drawn) | 1.2% | -37.8% | -13.2% | 10% | -19.3% | -0.15
28 | COc1ccc(/C=N/Nc2c([N+](=O)[O-])cc(C)cc2[N+](=O)[O-])cc1 | 35.1% | 13.2% | 16.3% | 13% | 11.8% | 7.8
29 | Cc1nnc(Nc2ccc(Cl)c(Cl)c2)s1 | -6.95% | -20% | 26.8% | 12.3% | 11.3% | 4.75
30 | CC(=O)/C(C)=N/Nc1ccccc1 | 7.35% | 8.6% | -2.6% | -11% | -5.7% | 11
31 | C=CCc1cc(Br)ccc1O | 20.7% | 5.9% | -9.85% | 11.1% | -17.4% | 33.5
32 | CC1CC2=Cc3c(O)c(O)cc(O)c3C(=O)C2=CO1 (stereo not drawn) | -5.5% | -31.7% | -19.7% | -11.6% | -5.7% | -19.1
33 | COC(=O)c1c2c(cc3c1CC1(Cc4cc5c(c(C(C)=O)c4C1)CCC5)C3)CCC2 (stereo not drawn) | -34.1% | -15.5% | -63.8% | -4.1% | -20.7% | -41.5
34 | COc1cccc(C(N)=O)c1OC | 3.35% | 8.05% | -10.9% | -22.4% | 11.7% | -15.2
35 | CC(C)C1CC(N(C)C)=CC(=O)N1 (stereo not drawn) | -41.5% | 5.95% | 2.75% | -14.4% | 10.8% | 10.9
36 | NC(CCC(=O)O)C(=O)NC(Cc1c[nH]c2ccccc12)C(=O)O (stereo not drawn) | -12.7% | 12.3% | -5.05% | -23.1% | -22.4% | -24.6
37 | Cc1cccc(Cl)c1NC(=O)Nc1ccc(Cl)cc1C(=O)c1ccccc1 | 5.5% | -4.1% | 6.75% | 4.2% | 7.45% | -9.6
38 | CC(C)c1cccc(C(C)C)c1NC(=O)OC1CCCCC1 | -11.7% | -22.8% | 8.2% | 20.2% | -1.6% | -2.85
